Results from PubChem BioAssay.

Assay: Pseudomonas biofilm growth suppression – PAO1 strain, BacTiter-Glo luminescence, LB-PBS, primary screen (AID 1144)
Conditions: P. aeruginosa PAO1 biofilm, 12 h, higher = more signal; call rule not given here

z-score, inactive:
COCC(=C=CC[C@@H](O)c1ccc(CO)o1)CCO -1.23, CC(C)N1C(=O)c2ccccc2[C@@H](C(=O)NCCCN(C)C)[C@@H]1c1ccc(CO)cc1 -0.282, C=C[C@@H](COC(C)=O)N(Cc1ccc([N+](=O)[O-])cc1)S(=O)(=O)c1ccc(Br)cc1 -0.91, CC(C)C(=C=CC[C@@H](O)c1ccccc1OCCO)C[C@@H](O)c1ccccn1 0.497, C=CCNC(=O)[C@@H]1[C@H]2C(=O)O[C@H](c3ccccc3)[C@H](c3ccccc3)N2[C@H](c2ccc(O)cc2)[C@@]12C(=O)N(C(=O)OCCOC)c1ccccc12 -0.848, CC(C)(C)OC(=O)CC[C@@]1(C(=O)NCCN2CCOCC2)N=C(c2ccc(OCCCO)cc2)O[C@@H]1c1ccccc1 0.174, N#Cc1ccc(NN2C(C(O)C3CCCCC3)C=CC3C(=O)N(c4ccccc4)C(=O)C32)cc1 (stereo not given) -0.984, C=CCN1C(=O)[C@]2(O[C@H](CCO)[C@@H]([Si](C)(C)c3ccc(OC)cc3)[C@@H]2C)c2cc(NC(=O)[C@H](C)O)ccc21 1.01, O=C1O[C@H](c2ccccc2)[C@H](c2ccccc2)N2[C@H]1[C@@H](C(=O)N1CCN(c3ncccn3)CC1)[C@]1(C(=O)Nc3ccccc31)[C@H]2c1ccc(OCCO)cc1 -2.01, O=C1OCCC/C=C\[C@H]2OC34C=CCN(Cn5nnc6ccccc65)C(=O)[C@H]3N(CCCCCO)C(=O)[C@@H]4C12 (stereo not given in full) -0.477
